Experimental data as given in PubChem BioAssay (EPA / NIEHS).
Records with an inconclusive call do not appear. Activity calls are given as the source filed them. Rule for the calls, unless noted: active = hit-call score of the fitted dose curve at least 0.9, where 1 is the maximum; inconclusive = response in the unintended direction; inactive = score below 0.9.

Legend:
[1] = Tanguay_ZF_120hpf_SWIM_legacy: (Legacy) Oregon State University Tanguay Lab 120 Hour Post-fertilization zebrafish Assay for Swim Bladder Malformation (AID 2283654);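 note: swim bladder malformation in each larva scored yes or no under brightfield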
Method in brief: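 Static waterborne exposure of single dechorionated Tropical 5D zebrafish embryos, 6–120 hpf, 28C, 0.64% DMSO final. Read-out: swim bladder malformation, present/absent, relative to DMSO negative control; trimethyltin chloride 5uM served as positive control.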

[2] = Tanguay_ZF_120hpf_TRUN_legacy: (Legacy) Oregon State University Tanguay Lab 120 Hour Post-fertilization zebrafish Assay for Truncated Body (AID 2283655)
Method in brief: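 Dechorionated Tropical 5D wild-type embryos placed singly from 6 hpf and statically exposed to 120 hpf at 28C, final DMSO 0.64%. Truncated body scored as present/absent by brightfield; not scored in dead embryos.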

[3] = test system: Thyroperoxidase (TPO), gene 54314; test: CCTE_Simmons_AUR_rTPO: CCTE's Amplex UltraRed Assay for Thyroperoxidase (TPO) Inhibition, Simmons Lab (AID 2283662);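 note: potency for loss of signal meaning inhibition of peroxidase activity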
Method in brief: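 Rat thyroid microsomes (5 ug protein) were incubated with test compound (8 concentrations, 5 nM–87.5 uM final, 0.5% DMSO), 25 uM Amplex UltraRed and 300 uM H2O2 in 200 mM phosphate buffer for 30 min at 37C in the dark; fluorescence read at 544/590 nm.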

[4] = read-out: xenobiotic metabolism (CYP1A2), CYP1A2 (gene 1544); test: CLD_CYP1A2_6hr: CellzDirect (CLD) Gene Expression Assay for xenobiotic metabolism (CYP1A2) at 6 hours (AID 2283663);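 for AC50: potency is for induction meaning a rise in mRNA above DMSO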
Method in brief: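 mRNA levels quantified by quantitative nuclease protection assay with chemiluminescence, 6 h after dosing human primary hepatocyte cultures (two donors) across several concentrations, vehicle 0.2% DMSO. Induction fitted upward versus DMSO; phase-contrast cytotoxicity annotated.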

[5] = read-out: xenobiotic metabolism (CYP2C9), CYP2C9 (gene 1559); test: CLD_CYP2C9_6hr: CellzDirect (CLD) Gene Expression Assay for xenobiotic metabolism (CYP2C9) at 6 hours (AID 2283664)
Method in brief: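 Readout is qNPA chemiluminescence of CYP2C9 mRNA, taken 6 h after dosing of cultured human liver primary cells at several concentrations. Activity is the increase over 0.2% DMSO baseline. Morphology-based cytotoxicity flagged yes/no.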

[6] = read-out: alkyl and aryl transferase (GSTA2), GSTA2 (gene 2939); test: CLD_GSTA2_6hr: CellzDirect (CLD) Gene Expression Assay for alkyl and aryl transferase (GSTA2) at 6 hours (AID 2283666)
Method in brief: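 GSTA2 transcript induction at 6 h, quantified by nuclease protection (qNPA) with chemiluminescent detection, in human liver primary hepatocytes exposed to several compound concentrations with 0.2% DMSO as baseline; phase-contrast morphology annotated apparent cytotoxicity.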

[7] = Tanguay_ZF_120hpf_TR_legacy: (Legacy) Oregon State University Tanguay Lab 120 Hour Post-fertilization zebrafish Assay for Touch Response (AID 2283667)
Method in brief: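 Readout is presence or absence of touch response in 120 hpf zebrafish larvae, assessed by brightfield observation after continuous static exposure at 28C. Final vehicle was 0.64% (vol/vol) DMSO.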

[8] = read-out: ABC Transporter (ABCB11), ABCB11 (gene 8647); test: CLD_ABCB11_24hr: CellzDirect (CLD) Gene Expression Assay for ABC Transporter (ABCB11) at 24 hours (AID 2283674; active = hit-call score of the fitted dose curve at least 0.9, where 1 is the maximum; inactive = score below 0.9)
Method in brief: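 ABCB11 transcript was quantified by qNPA chemiluminescence in cultured human liver hepatocytes 24 hours after dosing. Fresh dosing solutions were applied on consecutive days, against a 0.2% DMSO vehicle. Cytotoxicity was noted by phase-contrast morphology.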

[9] = read-out: xenobiotic metabolism (CYP1A1), CYP1A1 (gene 1543); test: CLD_CYP1A1_6hr: CellzDirect (CLD) Gene Expression Assay for xenobiotic metabolism (CYP1A1) at 6 hours (AID 2283661);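 for AC50: potency for transcript induction above DMSO vehicle baseline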
Method in brief: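 Read-out 6 h post-dose: qNPA chemiluminescent quantitation of transcript induction against 0.2% DMSO. Cells were cultured primary human hepatocytes from two separate donor preparations; phase-contrast morphology annotated apparent cytotoxicity.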

[10] = read-out: sulfotransferase (SULT2A), SULT2A1 (gene 6822); test: CLD_SULT2A_6hr: CellzDirect (CLD) Gene Expression Assay for sulfotransferase (SULT2A) at 6 hours (AID 2283669);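 note: hits raise transcript level above the DMSO vehicle baseline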
Method in brief: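 Measured 6 h after dosing, SULT2A1 mRNA in human hepatocyte lysates was quantified by S1 nuclease protection with chemiluminescent detection. Increases fitted against 0.2% DMSO vehicle baseline; phase-contrast cytotoxicity recorded yes/no.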

[11] = read-out: xenobiotic metabolism (CYP1A1), CYP1A1 (gene 1543); test: CLD_CYP1A1_24hr: CellzDirect (CLD) Gene Expression Assay for xenobiotic metabolism (CYP1A1) at 24 hours (AID 2283673);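 note: CYP1A1 mRNA level by quantitative nuclease protection with chemiluminescence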
Method in brief: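 Transcript levels were read at 24 h by qNPA chemiluminescence in human liver primary cells. Cells got daily fresh dosing at multiple concentrations (vehicle 0.2% DMSO). Induction fitted upward against DMSO; phase-contrast cytotoxicity annotated.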

[12] = read-out: ABC Transporter (ABCB1), ABCB1 (gene 5243); test: CLD_ABCB1_6hr: CellzDirect (CLD) Gene Expression Assay for ABC Transporter (ABCB1) at 6 hours (AID 2283659);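 note: hits raise ABCB1 transcript above the DMSO vehicle baseline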
Method in brief: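 ABCB1 transcript measured by quantitative nuclease protection assay, chemiluminescent read-out, 6 h after dosing human hepatocyte cultures (0.2% DMSO vehicle, daily redosing). Activity fitted as increase over DMSO baseline; cytotoxicity flagged by phase-contrast morphology.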

[13] = read-out: Broad substrate specificity ATP-binding cassette transporter ABCG2 (Homo sapiens) (UniProt Q9UNQ0); test: CLD_ABCG2_6hr: CellzDirect (CLD) Gene Expression Assay for ABC Transporter (ABCG2) at 6 hours (AID 2283660)
Method in brief: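 ABCG2 mRNA induction measured by qNPA chemiluminescence in human primary hepatocyte cultures, 6 h post-dose. Chemicals tested at several concentrations against a 0.2% DMSO vehicle; positive-direction fit relative to DMSO.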

[14] = read-out: glucuronosyltransferase (UGT1A1), UGT1A1 (gene 54658); test: CLD_UGT1A1_6hr: CellzDirect (CLD) Gene Expression Assay for glucuronosyltransferase (UGT1A1) at 6 hours (AID 2283672)
Method in brief: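 UGT1A1 mRNA induction, read by quantitative nuclease protection assay, 6 h after dosing primary human hepatocytes (two donors, 0.2% DMSO vehicle). Gain of signal fitted relative to vehicle.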

[15] = CCTE_Simmons_CellTiterGLO_HEK293T: Viability Assessment in CCTE's Assays for Thyroperoxidase (TPO) Inhibition, Simmons Lab (AID 2283665);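 note: cells exposed to compound for 24 h before readout; actives reduce ATP signal below DMSO vehicle meaning cytotoxicity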
Method in brief: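 Luciferase-coupled ATP content after 24 h exposure gives viability; 8-point series from 5 nM to 87.5 uM final in 0.5% DMSO. Human HEK293T cells, 1% FBS medium, three biological replicates, dichlone positive control.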

Measured: AC50

Broad substrate specificity ATP-binding cassette transporter ABCG2 (Homo sapiens), sequence (Q9UNQ0 whole entry, looked up): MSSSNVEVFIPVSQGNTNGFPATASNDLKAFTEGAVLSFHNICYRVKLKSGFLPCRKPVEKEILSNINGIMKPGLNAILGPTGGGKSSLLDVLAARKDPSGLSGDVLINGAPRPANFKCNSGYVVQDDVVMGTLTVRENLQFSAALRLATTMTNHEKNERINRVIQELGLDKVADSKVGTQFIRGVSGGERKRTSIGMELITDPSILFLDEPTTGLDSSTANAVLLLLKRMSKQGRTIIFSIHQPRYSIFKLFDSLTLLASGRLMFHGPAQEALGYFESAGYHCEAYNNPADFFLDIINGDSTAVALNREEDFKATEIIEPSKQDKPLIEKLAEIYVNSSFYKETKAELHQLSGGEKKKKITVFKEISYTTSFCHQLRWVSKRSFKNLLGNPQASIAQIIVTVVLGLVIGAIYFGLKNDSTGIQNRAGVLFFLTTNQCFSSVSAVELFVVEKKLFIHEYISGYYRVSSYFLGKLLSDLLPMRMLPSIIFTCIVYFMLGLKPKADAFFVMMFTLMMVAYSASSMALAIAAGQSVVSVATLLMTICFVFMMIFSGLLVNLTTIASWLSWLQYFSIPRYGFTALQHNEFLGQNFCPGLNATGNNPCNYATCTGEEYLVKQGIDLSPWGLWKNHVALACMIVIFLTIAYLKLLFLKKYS

CCNC(=O)NC(=O)C(C#N)=NOC
active: [1] 53.2 µM | [3] 41.2 µM
inactive: [2] | [4] | [5] | [6] | [7] | [8]

CS(=O)(=O)c1cc(C(F)(F)F)ccc1C(=O)c1cnoc1C1CC1
inactive: [1] | [2] | [9] | [4] | [5] | [7] | [10] | [11]

Nc1c(Cl)c(F)nc(OCC(=O)O)c1Cl
inactive: [2] | [12] | [13] | [4] | [5] | [7] | [11]

C=CCOC(=O)C(C)(C)OC(=O)c1cc(-n2c(=O)cc(C(F)(F)F)n(C)c2=O)ccc1Cl
inactive: [2] | [12] | [13] | [4] | [5] | [6] | [14]

CCOC(=O)C(C)OC(=O)c1cc(Oc2ccc(C(F)(F)F)cc2Cl)ccc1[N+](=O)[O-] (stereo unspecified)
inactive: [1] | [2] | [12] | [7]
active: [4] 4.81 µM | [11] 20 µM

N#Cc1c(Cl)cccc1Cl
inactive: [1] | [2] | [12] | [5] | [6] | [7]

OC(c1ccc(Cl)cc1)(c1ccc(Cl)cc1)C(Cl)(Cl)Cl
active: [3] 43.8 µM | [15] 6.74 µM | [11] 20 µM
inactive: [1] | [12] | [13] | [4] | [5] | [7] | [8]

CNC(=O)Oc1cccc2ccccc12
active: [9] 4.68 µM | [4] 6.08 µM | [11] 8.24 µM
inactive: [1] | [2] | [7]

CN/C(=N\[N+](=O)[O-])NCc1cnc(Cl)s1
inactive: [1] | [2] | [7]
